Most compounds without a hit are left out; they make up all but 7.4% or so of the library.
NPC1 promoter act – activates the NPC1 promoter | hit rate 2.4% among 320,000 | Potency, µM (highest dose often 9.22 µM), without a hit: at the top dose activation, hits mostly activators | AID 485313 | Huh7 NPC1 promoter luciferase reporter, 24 h; further: % of control where 0% means no effect; nearly all actives have a fitted effect of over 60% in size
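Huh7 reporter cells (NPC1 promoter driving luciferase) are dosed with compound for 24 h at 37 °C, 5% CO2; luciferase detection reagent is then added and luminescence measured after 10 min at ambient temperature.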
SMN2 splice up – SMN2 splice variant enhancement; HEK293 SMN2-luciferase splicing reporter, luminescence, 30-36 h; hit rate 2.8% among 210,000; Potency, µM (top dose mostly 46.1 µM), for the others: at the top dose activity change, positive = activation, most hits filed as activators; further: % of control where 0% means no effect; nearly all actives have a fitted effect of over 55% in size
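qHTS luciferase splicing reporter: luminescence rises when SMN2 exon 7 is included in transfected HEK293 cells. Compound exposure lasted 30-36 h at 37C, with 4.5 mM final sodium butyrate as control, followed by a ONE-Glo read.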
KinaseGlo FLuc – counter-screen: inhibitors of Kinase-Glo firefly luciferase. Q27757. Kinase-Glo luciferase, ATP luminescence, 8 min. Potency, µM (top dose mostly 38.3 µM), inactives show at the highest dose activity change, negative = inhibition, actives largely listed as inhibitors. hit rate 0.28% among 200,000. AID 1379; further: on the % scale 0 is the no-effect control and ±100 the full control effect; nearly all actives have a fitted effect of over 60% in size
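Inhibition of Kinase-Glo luciferase light generation was assessed at 10 uM ATP in pH 7.2 imidazole buffer, with luminescence measured after eight minutes at ambient temperature.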
Rab9 prom act – activators of Rab9 promoter; Huh7 Rab9 promoter-luciferase reporter, luminescence, 24 h; Potency, µM (doses to about 9.22 µM), for inactives: at the highest dose activation, negative = inhibition, usual class: activators; hit rate 2.8% among 320,000; AID 485297; further: % of control where 0% means no effect; nearly all actives have a fitted effect of over 60% in size
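Measured in stably transfected Huh7 cells bearing a Rab9 promoter–luciferase construct: 24 h compound treatment at 37 °C, followed by luminescence detection.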
FLuc counter – counter-screen for miR-21 project: firefly luciferase inhibitors or activators; P08659; purified FLuc, Km substrates, luminescence inhibition; Potency, µM (series often up to 57.5 µM), for inactives: at the top dose activity change, negative = inhibition, most hits filed as inhibitors; hit rate 6.9% among 360,000;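 further: plate controls were vehicle for no effect and reference inhibitor for full effect; nearly all actives have a fitted effect of over 55% in size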
Target sequence (P08659 whole entry, looked up): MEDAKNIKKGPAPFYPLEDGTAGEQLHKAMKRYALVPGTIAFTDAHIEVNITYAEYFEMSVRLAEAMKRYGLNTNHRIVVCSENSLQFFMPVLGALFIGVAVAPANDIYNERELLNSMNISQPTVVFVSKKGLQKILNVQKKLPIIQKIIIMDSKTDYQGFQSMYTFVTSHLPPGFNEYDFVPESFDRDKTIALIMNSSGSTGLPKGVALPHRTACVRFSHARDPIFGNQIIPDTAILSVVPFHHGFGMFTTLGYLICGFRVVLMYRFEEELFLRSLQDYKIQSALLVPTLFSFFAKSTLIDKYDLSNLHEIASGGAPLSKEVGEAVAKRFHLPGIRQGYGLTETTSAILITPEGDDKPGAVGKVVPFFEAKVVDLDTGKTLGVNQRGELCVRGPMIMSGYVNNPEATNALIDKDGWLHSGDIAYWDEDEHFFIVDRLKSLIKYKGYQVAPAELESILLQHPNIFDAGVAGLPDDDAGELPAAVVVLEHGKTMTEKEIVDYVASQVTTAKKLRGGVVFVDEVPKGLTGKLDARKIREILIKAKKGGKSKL
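Biochemical qHTS of compounds, final roughly 60 µM downward over six points, against 10 nM purified firefly luciferase using Km concentrations of substrates (10 uM D-luciferin, 10 uM ATP) in Tris acetate pH 7.5 buffer; luminescence output.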
ELG1 genotoxic – inducers of genotoxicity in HEK293T ELG1-luciferase cells. Potency, µM (titrated, usually from 46 µM), inactives show at the highest dose activity change, positive = activation, hits mostly activators. hit rate 1.3% among 330,000. HEK293T ELG1-luciferase reporter, luminescence, 16 h. AID 504466; further: % of control where 0% means no effect; nearly all actives have a fitted effect of over 60% in size
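After overnight (16 hr) compound treatment at 37 °C, ELG1-luciferase HEK293T cells were lysed with ONE-Glo; luminescence quantified 30 min later at room temperature.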
The depositor's hits bear a star; u = inconclusive; x = not tested or not shown; [ ] = dose if it differs, or a comment. The call rests on the fitted dose curve; in most records, active means well fitted curve in the direction sought with a large enough effect; inconclusive means small, poorly fitted or top-dose-only effect, or another doubt; inactive means no such curve, though single readings can be large; an effect the other way counts as inactive or inconclusive. Potency means the concentration at half of the fitted maximal effect.

SMILES | NPC1 promoter act | SMN2 splice up | KinaseGlo FLuc | Rab9 prom act | FLuc counter | ELG1 genotoxic
O=C(Cc1ccccc1)Nc1ccc(Cl)cn1 | 0% | x | x | 19% | -11% | u
O=C(N/N=C/c1ccccn1)c1ccc([N+](=O)[O-])cc1Cl | -5% | x | x | 2% | 19µM* | 2%
O=C(Nc1ccc2c(c1)OCCO2)NC12CC3CC(CC(C3)C1)C2 | 2.5µM* | 22µM* | 3% | 1.3µM* | 6µM* | u
CC(CN1CCOCC1)OC(=O)COc1ccc(F)cc1 (stereo unspecified) | -1% | -2% | 0% | -9% | -1% | 1%
CCN1CCN(C(=O)c2cc(-c3ccc(Cl)s3)nc3ccccc23)CC1 | -2% | x | x | -1% | 19µM* | -6%
COC(=O)c1c(NC(=O)CCCOc2ccc(C)cc2)sc2c1C(C(=O)OC)CC2 (stereo unspecified) | x | -50% | x | x | u | x
O=c1oc2cc(O)ccc2cc1-c1nnc(Nc2ccccc2F)s1 | x | 4µM* | x | x | 2.4µM* | x
COc1ccc(CNc2oc(/C=C/c3cc(OC)c(OC)c(OC)c3)nc2C#N)cc1 | x | u | x | x | 3% | x
Cc1ccc(NC(=S)NCCC2=CCCCC2)cc1 | u | 20µM* | -2% | 3.5µM* | u | 17%
COC(=O)[C@@H]1C[C@H]1[C@@H](NC(=O)c1ccc(Br)cc1)c1ccccc1 | x | -38% | -2% | x | x | x
Cc1ccccc1CN1C(=O)C(O)(c2c[nH]c3ccccc23)c2cc(Cl)ccc21 (stereo unspecified) | x | -5% | x | x | 5% | x
CC(=O)c1sc(NC(=O)c2ccc(C)c(C)c2)nc1C | 1.6µM* | 8.9µM* | -2% | 1.8µM* | 2.4µM* | 5%
COc1cccc(N2C(=O)CSC23C(=O)N(CC(=O)Nc2cc(C)ccc2C)c2ccccc23)c1 (stereo unspecified) | x | x | x | x | 2% | x
Cc1ccc(C(=O)Nc2ccc(C(F)(F)F)n(C)c2=O)cc1 | 18% | 22µM* | -3% | 3.2µM* | 4.3µM* | u
CCOC(=O)c1sc2nc(CC(=O)OC)nc(NCc3ccco3)c2c1C | 0% | 8% | 2% | -3% | -14% | -7%
CC1CN/C(=C\C(=O)c2ccc(Cl)cc2)C(=O)N1 (stereo unspecified) | 0.4µM* | 3.2µM* | -3% | 0.5µM* | 2.4µM* | u
Cc1cccc(CNC(=O)c2ccc(NC(=O)N3CCSc4ccccc43)cc2)c1 | x | -7% | x | x | -1% | x
COc1ccccc1OCc1nc(-c2cccc(C)c2)no1 | x | u | x | x | 8.5µM* | x
Cc1ccc(Oc2ccc(Cl)cc2N)cc1 | 20% | 11% | -1% | 16% | 21µM* | 14%
Cn1cccc1C(=O)C(=O)Nc1ccc(Cl)cc1 | 0.79µM* | 10µM* | u | 0.5µM* | 1.9µM* | u
CSCCOC(=O)COc1ccc(/C=N/NC(=O)c2nn(C)cc2Cl)cc1 | -5% | -22% | -4% | -7% | 13µM* | 3%
Cc1ccc(C(=O)/C=C/c2ccc(F)cc2)o1 | 3% | 4% | -9% | 10% | 1.5µM* | u
COc1ccc(NC(=O)Cn2c(=O)n(Cc3ccccc3Cl)c(=O)c3cc(OC)c(OC)cc32)cc1OC | x | 2% | x | x | -1% | x
Cc1cccc(CSc2cccc3cccnc23)c1 | 21% | 4% | -9% | 24% | 19µM* | u
COc1cc(NC(=O)c2cc3nc(C)cc(C)n3n2)c(OC)cc1Cl | 2.5µM* | 11µM* | 2% | 1.3µM* | 3µM* | u
SMILES | NPC1 promoter act | SMN2 splice up | KinaseGlo FLuc | Rab9 prom act | FLuc counter | ELG1 genotoxic
CCc1ccc(NC(=O)COc2ccc3c(c2)OCO3)cc1 | 27% | x | x | 14% | 27µM* | u
CC(=O)c1sc(NC(=O)c2ccc(C(C)(C)C)cc2)nc1C | 1.6µM* | x | -3% | 1.6µM* | 1.3µM* | u
CCOC(=O)CSc1nnc(NC(=O)c2cccc([N+](=O)[O-])c2)s1 | 0% | -1% | -2% | -3% | 11µM* | -1%
COc1ccc(/C=C/C(=O)Nc2nc(C)c(C(=O)N(C)C)s2)cc1OC | 2% | 1% | 1% | 5% | -3% | 7%
CCc1ccc(CNC(=O)c2ccc(NC(=O)N3CCCCc4ccccc43)cc2)cc1 | x | x | x | x | -18% | x
CC(=O)c1ccc(N2CCN(c3ncnc4onc(-c5ccc(Cl)cc5)c34)CC2)cc1 | x | -35% | x | x | 1% | x
Cc1ccc2c(c1)C(=O)C1(O)CCN(c3ccccc3)C1=N2 (stereo unspecified) | x | 3% | -1%[39.9 µM] | x | x | x
CCc1ccc(S(=O)(=O)c2nnn(-c3cccc(C)c3)c2N)cc1 | x | -28% | x | x | 1% | x
COc1cccc(N2CCN(C(=O)C3CCN(S(=O)(=O)c4cn(C)cn4)CC3)CC2)c1 | x | x | x | x | 0% | x
COc1cc(NC(=O)CC2C(=O)N(c3cccc(C)c3)C(=O)N2Cc2ccc(F)cc2)cc(OC)c1 (stereo unspecified) | x | x | x | x | 5% | x
COc1ccccc1C(=O)OCC(=O)N1CCC(Cc2ccccc2)CC1 | 0% | x | x | -2% | 17µM* | 6%
CCN(CC)CCCNC(=O)C1CCN(S(C)(=O)=O)CC1 | x | x | x | x | 0% | x
Cc1cc(C(=O)CS(=O)(=O)c2ccccc2)cc(C)c1O | 28% | x | x | 26% | u | u
C/C(=N\NC(=O)c1cc(Cl)ccc1O)c1ccc(Br)s1 | 4µM* | 4µM* | -1% | 3.5µM* | 6.7µM* | 10%
COc1ccccc1C(=O)Nc1ccccc1SCc1cc(=O)c2ccccc2[nH]1 | x | x | x | x | 0% | x
Cc1occc1-c1nnc(SCc2cc(=O)n3cc(Br)ccc3n2)n1C | -6% | -2% | -1% | -1% | 1% | -3%
COc1ccccc1CCC(=O)Nc1nc2ccccc2[nH]1 | u | 13µM* | -3% | u | 13µM* | u
CC(=O)Nc1ccc2nc(-c3cccn3C)[nH]c2c1 | 27% | x | x | u | u | u
Cc1ccc(N2C(=O)CSC23C(=O)N(CC(=O)NC2CCCCC2)c2ccccc23)cc1 (stereo unspecified) | x | x | x | x | -3% | x
COc1ccc(OCC(=O)O/N=C(\N)c2ccc(OC)cc2)cc1 | 3% | x | x | -1% | u | -3%
CCOC(=O)N1CCC(NC(=O)Cn2ncc3c4ccccc4n(C)c3c2=O)CC1 | 11% | 7% | 3% | 12% | 19µM* | 9%
COc1ccccc1N1CCN(S(=O)(=O)c2ccc(F)c(C(=O)Nc3ccc(C)c(F)c3)c2)CC1 | x | x | x | x | -3% | x
O=C(O)c1sccc1OCc1ccccc1 | -8% | -14% | -1% | 0% | 5% | -3%
O=C(c1ccc(Cc2nc3ccccc3[nH]2)cc1)N1CCCCC1 | x | x | -3% | x | x | x
Cc1cc(/C=C2\SC(=S)NC2=O)cc(C)c1O | 2% | x | x | -2% | 8.5µM* | 16%
O=C(O)c1ccc(N/N=C/c2ccncc2)cc1 | u | x | x | u | 8.5µM* | 17%

High-throughput results (PubChem)
